Screening results as filed in PubChem.
Shown are actives, neighbours in structure and some others; about 11% of the full set was active somewhere.
HCV inhibitor: blocks hepatitis C virus; hit rate 3.4% among 340,000; AID 651820; Huh7.5.1 HCVcc-Cre infection, luciferase reporter, 44 h; Potency, µM (top dose mostly 41.8 µM), for inactives: at the top dose activity change, negative = inhibition, usual class: inhibitors; also: % is scaled to controls: 0 for no effect and ±100 for the full control effect
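Luciferase read-out (15 sec integration) after a 15 min room-temperature substrate step quantifies HCVcc-Cre infection. Cells, 1,000 per well, had compound added 4 h post-plating, then virus at ~0.5 moi, and were cultured 44 h.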
VACV mCherry inh: inhibitors of vaccinia virus infection (mCherry reporter signal); Vaccinia virus mCherry reporter infection, fluorescence; Potency, µM (series often up to 36.5 µM), inactives show top-dose activity change, negative = inhibition, usual class: inhibitors; hit rate 0.63% among 310,000; AID 720579; calls by dose curve; tested in A549 cells; also: % is scaled to controls: 0 for no effect and ±100 for the full control effect; nearly all actives have a fitted effect of over 35% in size
Pf growth 48h: P. falciparum growth inhibition at 48 hours (one generation); P. falciparum luciferase growth in erythrocytes, 48 h; Potency, µM (top dose mostly 28.7 µM), inactives show at the highest dose activity change, negative = inhibition, hits mostly inhibitors; hit rate 5.9% among 310,000; AID 504832; also: % is scaled to controls: 0 for no effect and ±100 for the full control effect
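Firefly luciferase activity from engineered P. falciparum reports growth; inhibitors lower the luminescent signal. Cultures contained 2% hematocrit erythrocytes at 0.1% final parasitemia.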
VACV Venus inh: inhibitors of vaccinia virus (Venus reporter) | Vaccinia virus Venus reporter expression, fluorescence | Potency, µM (doses to about 36.5 µM), inactives show at the top dose activity change, negative = inhibition, actives largely listed as inhibitors | hit rate 0.46% among 330,000 | AID 720580; calls by dose curve; tested in A549 cells; also: % is scaled to controls: 0 for no effect and ±100 for the full control effect; nearly all actives have a fitted effect of over 30% in size
Pf growth 96h: P. falciparum growth inhibition at 96 hour, primary screen for plastid delayed-death inhibitors; hit rate 6.9% among 320,000; P. falciparum luciferase reporter growth, 96 h; Potency, µM (series often up to 28.7 µM), inactives show at the highest dose activity change, negative = inhibition, usual class: inhibitors; also: % is scaled to controls: 0 for no effect and ±100 for the full control effect
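Cell-based qHTS: luciferase-tagged P. falciparum in erythrocytes (2% hematocrit, 0.05% parasitemia final) incubated with compounds for 96 hours, 37 C, 5% CO2; luciferase detection reagent then added and luminescence measured.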
NS1 function inh: inhibitors of influenza NS1 protein function; Potency, µM (top dose mostly 46.1 µM), inactives show at the top dose activity, positive = more growth; hit rate 0.4% among 270,000; AID 2326; calls by dose curve; also: actives are rising curves; nearly all actives have a fitted effect of over 50% in size
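Growth recovery, yeast-based: influenza A NS1 expressed in S. cerevisiae causes slow growth, and suppressors are detected by OD600. The parent strain without NS1 is used as positive control.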
The depositor's hits bear a star; i = inactive; u = inconclusive; x = no result shown. Unless noted, calls follow the shape of the dose curve; as a rule, active = well fitted inhibition curve with a large enough effect; inconclusive = small, poorly fitted or top-dose-only effect, or another doubt; inactive = no such curve, though single readings can be large or run the other way. Potency is read from the fitted curve at half-maximal effect.

SMILES	HCV inhibitor	VACV mCherry inh	Pf growth 48h	VACV Venus inh	Pf growth 96h	NS1 function inh
CC(C)(C)NC(=O)C(c1ccncc1)N(Cc1cccs1)C(=O)Cn1nnc(-c2cccs2)n1 (configuration not stated)	u	-8%	2.9µM*	2%	u	-9%
COc1ccc(NC(=O)Cn2cc(C(=O)c3ccco3)c3ccccc32)cc1	3.5µM*	-24%	u	-14%	-6%	8%
CCN1CCN(c2ncnc3ccc(Br)cc23)CC1	-9%	0%	11%	-8%	13%	1%
COc1ccc(S(=O)(=O)N(C)C[C@H]2Oc3ccc(NC(=O)C4CCCCC4)cc3C(=O)N([C@H](C)CO)C[C@@H]2C)cc1	u	-15%	x	-29%	x	x
O=C(OCC(=O)N1CCN(c2ccccc2)CC1)c1ccc2ncsc2c1	11%	-13%	x	-6%	12µM*	-13%
CCCCn1c(SCC(=O)NC2CCCC2)nc2ccccc2c1=O	1%	-8%	u	-12%	u	x
Cc1cccc(NC(=O)c2ccc([N+](=O)[O-])s2)c1C	u	x	2.6µM*	x	-85%	-2%
CN1CCN(CC(=O)Nc2sc3c(c2C(=O)Nc2ccccc2)CCCC3)CC1	u	x	u	x	28%	7%
CCOC(=O)c1cc(C#N)c(SCc2cccc3ccccc23)nc1C	-43%	x	x	2%	9.3µM*	10%
O=C(c1ccc2c(c1)OCO2)C1CCCN(Cc2ccc(F)c(F)c2)C1 (configuration not stated)	-28%	-10%	7%	-13%	u	-6%
CCOC(=O)c1ccc(N=c2sc(C(=O)OC)cc(=O)n2-c2ccc(C(=O)OCC)cc2)cc1	10µM*	i	u	-12%	15%	8%
NNC(=O)c1ccc(CSc2cccc3cccnc23)cc1	5%	-5%	-1%	-13%	3%	x
Cc1sc(N/N=C/c2cccnc2)nc1-c1ccc(Cl)cc1	u	x	13µM*	x	63%	13%
CCOc1ccc2nc(NCCNC(=O)Nc3cccc(C)c3)c(C#N)cc2c1	u	-20%	u	-18%	10%	5%
COC(=O)c1ccc2nc(C)cc(Nc3ccc(N(C)C)cc3)c2c1	-4%	u	1.7µM*	-9%	u	26%
Cc1cc(Cl)ccc1OCC(=O)NCCOC(=O)Nc1sc(=S)n(C)c1C	u	-5%	7%	0%	4.7µM*	2%
COc1ccccc1CCNC(=O)c1nc(-c2cccs2)no1	5%	-16%	32%	-19%	13%	x
COc1ccc(NC(=O)c2ccc([N+](=O)[O-])s2)c([N+](=O)[O-])c1	-8%	x	47%	x	u	x
CC(C)Sc1nc(N)c2c3c(sc2n1)CN(C)CC3	-22%	-20%	1µM*	-12%	x	6%
NC1=NC[C@H](Cc2ccc(O)cc2)N1CC1CCCCC1	16%	-5%	5.9µM*	-6%	2.6µM*	-1%
Cc1ccc(CNC(=O)c2cccc(Nc3nc4ccccc4n4nnnc34)c2)cc1	x	6.3µM*	x	7.9µM*	x	x
CCCn1c(N)c(Sc2ccc(C)cc2)c(=O)n(CCC)c1=O	-20%	-1%	0%	-8%	-9%	5%
Cc1cccc(Cl)c1NC(=O)N1CCN(c2ccnc3cc(Cl)ccc23)CC1	u	x	u	x	u	-1%
Cc1c(CC(=O)N2C[C@H]3C[C@@H](C2)c2cccc(=O)n2C3)c(=O)oc2cc3occ(C(C)(C)C)c3cc12	9%	-2%	-27%	-1%	8.3µM*	-11%
C=CCn1cc(-c2ccccc2)cc(C#N)c1=O	-6%	x	x	-20%	u	1%
SMILES	HCV inhibitor	VACV mCherry inh	Pf growth 48h	VACV Venus inh	Pf growth 96h	NS1 function inh
O=C(CN(C(=O)c1ccc(Cl)cc1)C1CCCCC1)Nc1ccc(Cl)c([N+](=O)[O-])c1	u	i	u	-11%	9.3µM*	0%
Cc1ccc(S(=O)(=O)NN=C2CC3CC2C2CCCC32)cc1 (configuration not stated)	x	-6%	x	-24%	x	x
CCOc1cc2nc(-c3ccc(OC)c(OC)c3)nc(NCCCN3CCOCC3)c2cc1OC	u	-20%	x	-28%	0.074µM*	0%
CCOc1ccc2cc(C3CC(c4ccco4)=NN3S(C)(=O)=O)c(Cl)nc2c1 (configuration not stated)	u	5%	u	-12%	u	-9%
COc1ccccc1NC(=O)CNC(=O)c1ccc(Br)o1	3%	x	25%	x	0.029µM*	-13%
CC(C)n1c(CN(C)c2ccccc2)nc2ccccc21	u	-4%	u	-11%	-9%	-25%
Cc1cc(C)c2cc(C#N)c(N3CCCC3)nc2c1	u	u	-5%	-14%	10µM*	0%
CCOc1ccccc1NC(=O)C1CCN(S(=O)(=O)c2c(C)noc2/C=C/c2ccco2)CC1	x	i	x	-10%	x	x
COC(=O)c1cc(=O)n(Cc2ccc(F)cc2)c(=Nc2ccccc2)s1	u	x	u	x	u	-3%
N#Cc1cc(Oc2cccc3cccnc23)c(-n2nnc3ccccc32)cc1C#N	u	x	1.9µM*	x	-2%	-132%
Cc1cc2oc(=O)cc(CN(C)Cc3ccccc3)c2cc1C	x	21%	x	-3%	x	x
OC(c1ccccc1)(c1ccccc1)C1CCN(C(=S)Nc2ccc(F)cc2)CC1	-8%	u	x	u	x	x
COc1ccc(/C=C/C(=O)NC(=S)Nc2cc([N+](=O)[O-])ccc2O)cc1OC	-7%	x	-9%	x	1%	4%
COc1ccc(CC(=O)Nc2cccc(-c3nnc(-c4ccccc4)o3)c2)cc1OC	6.3µM*	11µM*	u	u	x	-55%
COc1ccccc1Nc1ncc(C(=O)N2CCC(C(N)=O)CC2)c2ccccc12	-5%	x	24%	x	-24%	-5%
COc1ccc(NS(=O)(=O)c2cccc(C(=O)N/N=C(\C)c3ccc(-n4ccnc4)cc3)c2)cc1	12%	i	-12%	-12%	x	7%
COCCCNC(=O)CC1Oc2ccccc2NC1=O (configuration not stated)	6%	i	7%	2%	37%	u
S=C(Nc1ccccc1)Nc1nc2ccccc2n1CCOc1ccccc1	6.3µM*	x	u	x	0%	-21%
Cc1ccc2cc(C#N)c(N3CCCN(C(=S)NCCCN(C)C)CC3)nc2c1	10µM*	-9%	10µM*	u	u	2%
CC(C(=O)NC1CCCC1)N1C(=O)c2cccc3cccc1c23 (configuration not stated)	-16%	i	u	-10%	2.3µM*	-6%
O=C(Nc1ccc(C(F)(F)F)cc1)N1CCN(c2ccnc3cc(Cl)ccc23)CC1	8.9µM*	-6%	1.5µM*	-29%	u	-65%
O=S(=O)(NCCc1csc2nc(-c3ccccc3)nn12)c1ccc(Cl)s1	x	-9%	x	-16%	x	x
COc1cc(-c2ccc(-[n+]3nc(-c4ccccc4)nn3-c3ccc([N+](=O)[O-])cc3)c(OC)c2)ccc1-[n+]1nc(-c2ccccc2)nn1-c1ccc([N+](=O)[O-])cc1	x	x	5.4µM*	x	6.7µM*	x
